Molecules are shown by their SMILES. Inconclusive results are not listed. Active and inactive are the calls of the source. Calls follow the shape of the dose curve; as a rule, active = well fitted cell-killing curve with a large enough effect; inconclusive = small, poorly fitted or top-dose-only effect, or effect the other way; inactive = no such curve, though single readings can be large or run the other way.
Potency is read from the fitted curve at half-maximal effect.

For the assay, the system named is JEG-3. Kind of assay: Confirmatory qHTS for gynecologic anti-cancer compounds from libraries of approved drugs and bioactive compounds. Also: nearly all actives have a fitted effect of over 55% in size. The note with it: gynecologic cancer cell panel viability, ATPlite luminescence, 48 h; series mostly up to 57.6 µM. The procedure, abridged: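 1,000 cells/well; 16 h pre-incubation 37 C, 5% CO2; pin-transferred cpd in DMSO, 11 conc (1:3), 57.5 uM–0.977 nM; 48 h; ATPlite, 15 min RT; luminescence → IC50.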
Turning to `CC(Oc1ccc2[nH]nc(/C=C/c3cnn(CCO)c3)c2c1)c1c(Cl)cncc1Cl` (configuration not stated), the Potency is 6.85 µM (active).
Next, `Cc1ccc(C(N)=O)cc1Nc1nccc(-c2cn(C(C)C)c3cnccc23)n1`: 7.69 µM (active).
As for `Cc1nc(Nc2n[nH]c3c2CN(C(=O)NC(CN(C)C)c2ccccc2)C3(C)C)c2sccc2n1` (configuration not stated), the figure is 0.544 µM (active); as for `Cc1c(NC(=O)OCC2COCCN2)cn2ncnc(Nc3ccc4c(cnn4Cc4cccc(F)c4)c3)c12` (configuration not stated), 30.6 µM (active); as for `CC[C@@]1(O)C(=O)OCc2c1cc1n(c2=O)Cc2cc3cc(O)ccc3nc2-1`, 0.217 µM (active).
Next, `CNC(=O)CN1CCC(Oc2cc3c(Nc4cccc(Cl)c4F)ncnc3cc2OC)CC1`: “inactive”; `O=C(CCCCCCNC(=O)c1cnc(N(c2ccccc2)c2ccccc2)nc1)NO`: 7.69 µM (active); `Cc1cnc(Nc2cccc(CN3CCOCC3)c2)nc1Nc1cccc(S(=O)(=O)NC(C)(C)C)c1`: 17.2 µM (active).
With `Cc1cnc(Nc2ccc(CN3CCOCC3)cc2)nc1Nc1cccc(S(=O)(=O)NC(C)(C)C)c1`, the Potency is 9.68 µM (active).
As for `NC(=O)c1cnc(-c2ccc(C3(N)CCC3)cc2)c(-c2ccccc2)c1`, the figure is 30.6 µM (active); as for `O=C1N(c2ccccc2)c2ccccc2C1(Cc1ccncc1)Cc1ccncc1`, “inactive”.
Next, `Cc1ccc(C(=O)N(CCCN)C(c2nc3cc(Cl)ccc3c(=O)n2Cc2ccccc2)C(C)C)cc1` (configuration not stated): 0.0153 µM (active); `Cc1cc(C(=O)N2CCN(c3cccc(Cl)c3)CC2)n(-c2ccccc2)n1`: 3.43 µM (active).
Take `Fc1cc(-c2cccc3ncc(-c4cnn(C5CCNCC5)c4)nc23)cc(F)c1CN1CCOCC1`: the Potency is 30.6 µM (active).
As for `Nc1ncnc2c1ncn2[C@@H]1O[C@H](CO)C[C@H]1O`, the Potency result was “inactive”.
Turning to `CC(C)Oc1ccc(C(=O)NC(CNC(=O)CN(C)C)Cc2ccc(-c3cn4cccc(C(C)O)c4n3)cc2)cc1Cl` (configuration not stated), the Potency is 0.544 µM (active).
Next, `C[C@]12CCC(=O)C=C1[C@@H]1C[C@@H]1[C@H]1[C@@H]3[C@@H]4C[C@@H]4[C@@]4(CCC(=O)O4)[C@@]3(C)CC[C@@H]12`: “inactive”; `COc1cc2c(cc1-c1c(C)noc1C)ncc1[nH]c(=O)n(C(C)c3ccccn3)c12` (configuration not stated): 3.06 µM (active).
Next, `O=C(Nc1cn[nH]c1-c1nc2ccc(CN3CCOCC3)cc2[nH]1)NC1CC1`: 12.2 µM (active); `CC[C@H](CC#N)OC(=O)N[C@@H](C)c1cccc(NC(=O)Nc2ccc(-c3cnco3)c(OC)c2)c1`: 15.3 µM (active); `COc1cc(N2CCC(N(C)C)CC2)ccc1Nc1ncc(Cl)c(Nc2ccccc2P(C)(C)=O)n1`: 15.3 µM (active).
For `CN(C)C/C=C/C(=O)Nc1cc2c(Nc3ccc(F)c(Cl)c3)ncnc2cc1OC1CCOC1` (configuration not stated), the Potency is 19.3 µM (active).
Turning to `COC(=O)c1ccc2c(C(=Nc3ccc(N(C)C(=O)CN4CCN(C)CC4)cc3)c3ccccc3)c(O)[nH]c2c1`, the Potency entry was “inactive”.
Take `O=c1[nH]c(=O)n([C@H]2C[C@H](O)[C@@H](CO)O2)cc1Br`: the Potency entry was “inactive”.
Next, `CCn1cc(-c2ccnc3[nH]c(-c4cccc(CN(C)C)c4)cc23)c(-c2ccc(NC(=O)N(C)C)cc2)n1`: 13.3 µM (active).
As for `Cc1cnc(Nc2ccc(OCCN3CCCC3)cc2)nc1Nc1cccc(S(=O)(=O)NC(C)(C)C)c1`, the figure is 24.3 µM (active); as for `NC(=O)c1ccc2nc(-c3ccc(Oc4ccc(Cl)cc4)cc3)[nH]c2c1`, 21.7 µM (active); as for `COc1cc(N2CCC(N3CCN(C)CC3)CC2)ccc1Nc1ncc(Cl)c(Nc2ccccc2S(=O)(=O)C(C)C)n1`, 19.3 µM (active).
As for `Nc1ccc(-c2ccc3ncc4ccc(=O)n(-c5cccc(C(F)(F)F)c5)c4c3c2)cn1`, the Potency is 2.43 µM (active).
As to `O=C(O)C1(Cc2cccc(Nc3nccs3)n2)CCC(Oc2cccc(Cl)c2F)CC1` (configuration not stated), the Potency entry is “inactive”.
As for `Nc1nccc(Oc2ccc(NC(=O)c3c[nH]cc(-c4ccc(F)cc4)c3=O)cc2F)c1Cl`, the figure is 4.32 µM (active).
Take `Cc1[nH]c2ccccc2c1CCNCc1ccc(/C=C/C(=O)NO)cc1`: the Potency is 0.193 µM (active).
